From PubChem
In the library only some 3.1% were active in any assay of this set; here they are far more common.
CSC inhib: cancer stem cell inhibition; cancer stem cell-like cells viability, luminescence; inhibition, % at 7.5 µM; actives 1.1% (n = 300,000); AID 2717; in the data active = inhibition above about 75%; inconclusive = no clear call, values can overlap the other calls; tested in HMLE shEcad cells
Beta cell apopt: beta cell apoptosis inhibition. INS-1E cytokine-induced death, ATP luminescence, 48 h; percent of positive-control rescue, neutral wells zero. protection from apoptosis, % (test concentration not listed). actives 0.8% (n = 300,000);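 active = Every replicate reaches about 75%, or at least half do and their mean reaches it too, limit read from the data; inconclusive = At least half of replicates reach the limit but their mean does not; inactive = Under half of replicates reach the limit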;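 also: higher means more ATP so stronger rescue from cytokine killing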
SKKanGAS inh: inhibitors of SKKanGAS S. pyogenes growth in kanamycin (SK-promoter or general growth effect) | inhibition, % at 7.5 µM | actives 1.3% (n = 300,000) | AID 1662 | BacTiter-Glo, 6 h;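 active = mean replicate score, as percent of positive control median, at least 50; inconclusive = mean below 50 but one replicate at or above 50; inactive = mean and every replicate below 50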;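 also: strain carries kanamycin resistance gene driven by streptokinase promoter and grows in 40 µg/ml kanamycin; loss of luminescence reflects streptokinase promoter inhibition or plain growth inhibition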
PP1 inh: blocks human PP1-alpha phosphatase, a PP5 counter-screen; inhibition, % at 6.7 µM; P62136; AID 2235; purified PP1alpha, OMFP fluorescence; actives 0.9% (n = 320,000);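 active = inhibition above the mean inhibition of all tested compounds plus 3 SD, computed separately for each screening campaign, cut at about 15% in these data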
PP5 inh: inhibitors of human protein phosphatase 5 (PP5) | P53041 | purified PP5c, OMFP substrate fluorescence | inhibition, % at 6.7 µM | actives 0.18% (n = 320,000);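 active = inhibition above the campaign's mean inhibition across all tested compounds plus 3 SD, cut at about 9.5% in these data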
Target sequence (P53041 whole entry, looked up): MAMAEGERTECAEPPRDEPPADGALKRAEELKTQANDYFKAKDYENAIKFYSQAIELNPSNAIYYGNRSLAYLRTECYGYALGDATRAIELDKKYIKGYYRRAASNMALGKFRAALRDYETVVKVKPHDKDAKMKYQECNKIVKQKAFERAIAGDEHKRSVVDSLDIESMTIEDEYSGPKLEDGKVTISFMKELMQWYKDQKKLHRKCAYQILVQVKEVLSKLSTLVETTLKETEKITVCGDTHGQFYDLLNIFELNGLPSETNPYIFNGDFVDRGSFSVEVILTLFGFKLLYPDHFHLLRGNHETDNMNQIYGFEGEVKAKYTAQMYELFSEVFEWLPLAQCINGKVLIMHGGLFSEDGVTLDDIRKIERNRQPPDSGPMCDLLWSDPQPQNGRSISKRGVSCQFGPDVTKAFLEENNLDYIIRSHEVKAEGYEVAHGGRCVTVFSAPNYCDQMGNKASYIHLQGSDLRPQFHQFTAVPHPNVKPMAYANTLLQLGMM
Each line names hits and unclear results; the compound was inactive in the other large screens.

Cc1ccc(C(=O)NC2CCCc3c2cnn3-c2ccc(F)cc2F)cn1 (stereo not given)	Beta cell apopt 100
CCc1ccc(OCC(=O)NNC(=S)NC(=O)C2CCCCC2)c(Br)c1	SKKanGAS inh 90
Cc1cccc(NC2=C(NCCO)C(=O)c3ccccc3C2=O)c1	none
CCOC(=O)C(C(C)=O)c1c(Br)c(O)c(O)c2c(C(=O)c3ccc(C)cc3)coc12 (stereo not given)	CSC inhib 103, Beta cell apopt 95
COc1ccc(/C=C/C(=O)NC(=S)NNC(=O)c2cccnc2)cc1OC	none
CCN(CC)S(=O)(=O)c1ccc(C)c(NC(=O)CNc2cccc(S(=O)(=O)N3CCCC3)c2)c1	none (no result: Beta cell apopt)
NC(=O)N/N=C(/CCCCCC/C(=N\NC(N)=O)c1ccccc1)c1ccccc1	SKKanGAS inh 52.9
COc1cc(/C=C/C(=O)O)ccc1O	none (no result: Beta cell apopt)
CC(=O)N1CCc2cc(S(=O)(=O)Nc3ccc(C)cc3C)ccc21	none
CSc1nc(SCC(=O)NC(c2ccccc2)c2ccccc2)c2c3c(sc2n1)CN(C)CC3	PP1 inh 16
O=C(CN1C(=O)NC2(CCCC2)C1=O)N1CCN(c2ccccc2Cl)CC1	none
CCc1sc(N(C(=O)Cc2ccccc2)c2ccccc2)nc1-c1ccccc1	none
COc1cc(NC(=O)c2cc3nc(-c4ccccc4)cc(-c4ccccc4)n3n2)cc(OC)c1OC	SKKanGAS inh 54
CC(C)C[C@H]1CN=C(Nc2ccccc2)N1CC1CCC(C)CC1 (stereo not given in full)	none
NS(=O)(=O)c1ccc(-c2ccc(/C=C3\SC(=S)N(C4CCS(=O)(=O)C4)C3=O)o2)cc1 (stereo not given)	SKKanGAS inh 73
CC(=O)c1cccc(S(=O)(=O)Nc2cccnc2)c1	none
Cc1nc(NS(=O)(=O)c2ccc(Cl)s2)c2c3c(sc2n1)CCCC3	SKKanGAS inh 63
COc1ccc(C[C@H]2CN3C(=NC[C@@H]3Cc3ccccc3)N2CCNC(=O)CCC2CCCCC2)cc1	CSC inhib 128, Beta cell apopt 101
O=C(CCc1nc2sc3c(c2c(=O)[nH]1)CCCC3)Nc1ccccc1Cl	PP1 inh 16 (no result: CSC inhib)
COc1ccc(C(=O)NCC2(c3ccccc3)CCCC2)c(OC)c1	CSC inhib 83
COc1ccc(OC)c(Nc2nc(N)nc(-c3cc4ccccc4o3)n2)c1	PP1 inh 16
CSc1nc(Cl)c(Cc2ccc(OC(C)C)cc2)c(N2CCOCC2)n1	none
Cc1ccsc1C(=O)Nc1nnc(-c2ccco2)o1	SKKanGAS inh 83
Oc1ccc(Br)cc1-c1cc(-c2ccc(Cl)cc2)n[nH]1	Beta cell apopt 92
Cc1ccccc1C(C(=O)NC1CCCCC1)N(C(=O)c1ccccn1)c1cccnc1 (stereo not given)	none
O=C(CSc1nc(-c2ccccc2)nc2ccccc12)Nc1cccc(C(=O)O)c1	none
CCc1ccc(OCC(=O)NNC(=S)NC(=O)C2CC2)c(Br)c1	none (no result: SKKanGAS inh, PP1 inh, PP5 inh)
COc1ccc(-c2csc(Nc3ccc(S(=O)(=O)Nc4cc(OC)nc(OC)n4)cc3)n2)cc1	SKKanGAS inh inconclusive
Cc1cccc(NNC(=O)C(=O)NNc2cccc(C)c2)c1	CSC inhib 93
C[C@@]12C(=O)N(c3cccc(F)c3)C(=O)N1[C@@H]1c3ccccc3OC[C@@H]1[C@H]2c1ccccc1	none (no result: SKKanGAS inh, PP1 inh, PP5 inh)
CCOC(=O)N1CCN(C(=O)c2cc3n(n2)C(C(F)(F)F)CC(c2ccc4c(c2)OCO4)N3)CC1 (stereo not given)	SKKanGAS inh 54 (no result: Beta cell apopt)
COc1ccc(C2C(C(=O)c3ccccc3)=C(C)Nc3nc4ccccc4n32)cc1OC (stereo not given)	none (no result: Beta cell apopt)
CCCC(=O)NC(NC(=S)Nc1ccc(S(N)(=O)=O)cc1)C(Cl)(Cl)Cl (stereo not given)	none
O=c1c2c(nc3cc(-c4ccccc4Cl)[nH]n13)CCS2	PP1 inh 16.8
CC(C)(C)OC(=O)NCc1ccc(NC(=O)c2nc[nH]c2C(=O)NCCNC(=O)c2[nH]cnc2C(=O)Nc2ccc(CNC(=O)OC(C)(C)C)cc2)cc1	Beta cell apopt 81 (no result: CSC inhib, SKKanGAS inh, PP1 inh, PP5 inh)
O=C(c1ccc2c3c(cccc13)CC2)C1CCCN(Cc2ccccn2)C1 (stereo not given)	SKKanGAS inh 69.4
CC1(C)N=C(N)N=C(N)N1c1cccc(CN)c1	none (no result: Beta cell apopt)
O=[N+]([O-])c1cccc(C2NCC(c3ccccc3Cl)c3c2[nH]c2ccccc32)c1 (stereo not given)	CSC inhib 131
O=C(c1ccc(CNS(=O)(=O)c2ccc(Br)cc2)cc1)N1CCCCCC1	none
O=C(Nc1cccc(Cl)c1)Nc1nnc(CSCCOc2ccc(Cl)cc2)s1	Beta cell apopt 139
N#Cc1ccc(C(=O)Nc2nnc(-c3cccs3)o2)cc1	SKKanGAS inh 52.4 (no result: Beta cell apopt)
Cc1ccc(-c2cc(C(=O)NCCc3ccccn3)c3ccccc3n2)c(C)c1	none
